# Screening results from PubChem.
# Lmaj promast: Leishmania major promastigote growth inhibition. Leishmania major promastigotes, resazurin fluorescence viability. inhibition, % at 10 µM. 200,000 tested, 9% active. AID 1063; in the data active means inhibition above about 50%;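 further: promastigotes grown with compound for 44 hours at 28 °C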
# PTEN del growth: suppresses growth of cells with PTEN deletion; 140,000 tested, 1.2% active; viability, % at 10 µM; AID 827; HCT116 PTEN-null viability, CellTiter-Glo, 60 h; stronger effect = lower value;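 active means viability at or below a set limit, 4 SD under the median of all tested compounds, cut at about 3.7% in these data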;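 further: PTEN knockout HCT116 line with beta catenin targeted HCT116 as companion control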
# bCat KO growth: beta-catenin-lacking colon tumor cell growth suppression; HCT116 beta-catenin knockout viability, CellTiter-Glo, 60 h; stronger effect = lower value; viability, % at 10 µM; 140,000 tested, 1.5% active; AID 818;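 active means viability at or under a set limit, the compound median less 4 SD, cut at about 6% in these data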;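 further: 0% = Hyamine 1622 control at 20 µM and 100% = untreated cell control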
# INS promoter inh: TRM-6 insulin promoter activity inhibition. TRM-6 cells (human fetal islet line), insulin promoter-eGFP reporter, imaging; reporter expression induced with tamoxifen. inhibition, % at 2 µM. 130,000 tested, 0.9% active. AID 1273;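 active means inhibition above the mean plus 3 SD, with well images judged a real hit on visual review, cut at about 60% in these data, passing the limit was not always enough; inconclusive means inhibition over the cutoff but images rejected on review; inactive means inhibition not above the cutoff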
# ROMK primary: human ROMK K+ channel modulation, primary screen; P48048; Tet-inducible ROMK, thallium flux fluorescence; actives lie on both sides; B-score at 10 µM; 130,000 tested, 2% active;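 active means signal ratio slope over the read window, or its plate-corrected B-score, at least 3 SD from the plate mean, either direction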;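 further: B-score of the F/F0 ratio slope over 7 to 12 s after thallium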
# Target sequence (P48048 whole entry, looked up): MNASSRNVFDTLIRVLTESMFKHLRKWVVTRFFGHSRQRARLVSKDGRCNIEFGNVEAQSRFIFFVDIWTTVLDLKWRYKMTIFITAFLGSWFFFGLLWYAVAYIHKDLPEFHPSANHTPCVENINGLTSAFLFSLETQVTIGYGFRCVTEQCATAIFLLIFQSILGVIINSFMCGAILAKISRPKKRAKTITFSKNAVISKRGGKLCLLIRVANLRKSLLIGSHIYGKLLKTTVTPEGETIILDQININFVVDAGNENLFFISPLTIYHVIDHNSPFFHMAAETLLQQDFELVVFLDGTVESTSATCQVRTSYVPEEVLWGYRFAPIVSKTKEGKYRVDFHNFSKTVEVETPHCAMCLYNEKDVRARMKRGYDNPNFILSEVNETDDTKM
# p97 inhibitor: blocks human p97 ATPase activity; recombinant p97 ATPase, Kinase-Glo ATP luminescence, 3 h; 220,000 tested, 0.42% active; inhibition, % at 8 µM; in the data active means inhibition above about 15%;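 further: 0% = DMSO vehicle and 100% = wells lacking enzyme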
# Active calls of the source: *; ? = inconclusive; · = no result shown. This is a sample that favours compounds with a hit; in the whole collection about 10% have one here.
SMILES,Lmaj promast,PTEN del growth,bCat KO growth,INS promoter inh,ROMK primary,p97 inhibitor
CCSc1nc(N)c2c(C)c(C)sc2n1,2.1,102.0,107.5,77.8*,0.434,-4.8
COc1ccc(C2C=C(c3ccc(Br)cc3)Nc3nc(N4C(=O)CCC4=O)nn32)cc1 (stereo unspecified),-13.6,99.2,109.3,-21.2,·,4.0
COC(=O)c1ccc(C(=O)NC(=S)Nc2ccc3nc(SC)sc3c2)cc1,-6.8,1.5*,0.9*,·,1.39,6.9
CCOC(=O)C1(Cc2ccccc2C(F)(F)F)CCN(C2CCSC2)CC1 (stereo unspecified),52.0*,·,·,·,0.416,-1.5
O=C(CCNC(=O)c1ccccc1Cl)Nc1nnc(C2CC2)s1,-6.7,·,·,14.3,1.17,7.5
COc1cccc(-c2cc(C(F)(F)F)nc(-n3ccc([N+](=O)[O-])n3)n2)c1,21.0,·,·,·,0.954,7.2
Cn1nnnc1SCC(=O)N1c2ccccc2CCc2ccccc21,-1.8,86.5,84.0,33.3,0.502,1.7
C/C(CC(=O)Nc1ccc(Cl)c(C(F)(F)F)c1)=N\NC(=O)c1cc2ccccc2cc1O,-8.5,48.5,61.6,-36.7,·,-2.6
O=C(Cn1cnc2c(oc3ccccc32)c1=O)NCc1ccco1,-1.6,83.1,83.2,81.8*,·,2.4
Cc1nc2sccc2c(=O)n1N,-1.7,·,·,-16.7,1.27,3.8
COc1ccc(S(=O)(=O)NCCN2CCNC2=O)cc1OC,·,·,·,·,·,5.4
Cc1ccc(C(=O)N/N=C\c2ccc[nH]2)cn1,-6.5,107.2,99.7,-75.9,-0.199,0.0
CCOCCCNCc1cccc(OCc2ccc(F)cc2)c1,99.0*,91.0,89.3,-54.3,-1.66,0.0
CCCCNCCOCCOc1ccc(F)cc1,92.5*,78.1,78.3,-5.0,-1.33,-6.8
Cc1cccc(NC(=S)N=Nc2c(O)n(CN3CCOCC3)c3ccccc23)c1C,96.1*,13.8,21.8,78.1*,·,6.1
COc1ccc(NC(=O)/C(=C/c2ccc3c(c2)OCO3)NC(C)=O)cc1,70.8*,95.3,95.0,-15.4,0.161,-6.5
COc1ccc(/C=C/C(=O)c2ccc3ccccc3c2O)cc1CN1CCOCC1,33.6,68.5,69.3,-2.9,1.65,-7.7
Cc1[nH]n2c(=O)c3c(nc2c1-c1ccccc1)CCCC3,99.0*,73.1,79.8,·,0.431,2.9
CCOc1cccc(-c2nc(C(N)=O)c3[nH]c(=O)n(-c4cccc(Cl)c4)c3n2)c1O,-8.2,94.6,99.0,·,·,5.0
C=CCn1c(CNc2ccccc2)nnc1SCC(=O)N/N=C/c1ccccc1O,96.9*,90.7,86.7,14.3,-0.309,-1.0
CCOC(=O)C1(Cc2ccccc2C(F)(F)F)CCN(Cc2ccon2)CC1,·,·,·,·,·,-6.8
O=C(/C=C/c1cccs1)Nc1cccc(NC(=O)/C=C/c2cccs2)n1,54.5*,28.7,35.9,·,·,10.1
O=C(c1ccc(-c2ccccc2)cc1)c1ccccc1C(=O)N1CCOCC1,50.8*,84.0,84.7,21.1,-0.411,-3.1
C=CCOC(=O)C1=C(C)NC(C)=C(C(=O)OCC=C)C1c1cn(-c2ccccc2)nc1-c1ccco1,-7.3,84.8,86.4,-106.2,0.654,1.9
Cn1c(N/N=C2\CCCc3ccccc32)nc2c1c(=O)n(Cc1ccc(F)cc1)c(=O)n2C,16.9,1.2*,1.2*,·,·,1.2
SMILES,Lmaj promast,PTEN del growth,bCat KO growth,INS promoter inh,ROMK primary,p97 inhibitor
COCCN(C(=S)Nc1ccc(Cl)cc1OC)C1CCN(C(C)=O)CC1,·,·,·,·,·,-1.8
COc1ccccc1-n1c(=O)[nH]c2c(C(N)=O)nc(CC(C)C)nc21,36.4,100.9,94.3,·,·,-0.1
Cc1ccc(CN2CCN(C3CCOCC3)CC2CCO)cc1 (stereo unspecified),61.6*,·,·,·,0.477,0.2
CCN(CC)CCN1C2=C(C(=O)CC(C)(C)C2)C(c2cccc(F)c2)C2=C1CC(C)(C)CC2=O,22.2,·,·,-140.0,-0.895,1.4
Cc1cc(C)nc(SCC(=O)NN)n1,4.1,·,·,46.7,0.332,1.1
CC1(C)C(=O)Nc2ccccc2N1C(=O)COC(=O)c1ccc(Cl)c(S(=O)(=O)NCc2ccccc2)c1,99.2*,63.9,64.0,-32.3,1.05,-1.9
Cc1cccc(S(=O)(=O)NCCC(=O)OCC(=O)Nc2ccc(C#N)cc2)c1,18.3,101.6,83.9,9.8,-0.494,1.3
CCN1C(=O)S/C(=C/c2cn(C)c3ccccc23)C1=O,81.9*,91.4,87.9,-30.8,0.086,0.6
CCOc1ccc(NC(=O)c2ccco2)cc1,-2.1,106.8,102.4,-31.2,0.0239,-4.8
C/C(CCC(C)C)=N\Nc1cc(C)c2ccccc2n1,67.2*,·,·,·,-0.123,0.1
CCn1cc(CNC(=O)c2cccc([N+](=O)[O-])c2)c(C)n1,-2.3,91.4,93.3,·,-0.421,-0.3
Cc1ccc2cc3cc(C(=O)NCCN4CCOCC4)oc3nc2c1,70.5*,93.6,80.8,5.3,·,4.6
CCN1CCN(c2nc3c(c(=O)[nH]c(=O)n3C)n2CCSc2nc3ccccc3s2)CC1,-3.3,81.8,83.6,·,·,-4.7
CCc1c(C)c(C#N)c2nc3ccccc3n2c1NCC1CCCO1 (stereo unspecified),68.1*,99.9,91.6,-79.3,0.0255,-3.6
C=CCNC(=S)Nc1cc(S(=O)(=O)N2CCOCC2)ccc1-n1cncn1,33.2,106.1,95.7,2.9,-0.0503,6.7
COCCNCC(=O)Nc1ccc(C)c(S(=O)(=O)N2CCCCC2)c1,-2.8,·,·,-66.7,-0.317,-2.0
C#CCOCCOCCOCCNc1nc(N2CCOCC2)nc(N2CCN(C(=O)[C@H](Cc3cc4ccccc4[nH]3)n3cc([C@@H](N)CC(C)C)nn3)CC2)n1,-4.3,·,·,·,·,2.0
Cc1cc(C)c(C(=O)COC(=O)c2cc([N+](=O)[O-])ccc2NCCO)cc1C,9.8,72.9,77.9,·,·,-0.7
OCC1CCCN(C2CCN(Cc3nc(Cc4cccc(C(F)(F)F)c4)no3)CC2)C1 (stereo unspecified),88.8*,·,·,·,-0.837,1.6
O=C(CSc1ccc2c(c1)OCCO2)Nc1ccc2c(c1)OCO2,-0.3,90.1,92.8,7.1,-0.0957,-4.4
COc1cc(C)c(Cl)cc1S(=O)(=O)NCCCN1CCOCC1,85.5*,88.3,86.5,39.1,·,3.1
Cc1cccc(C)c1NC1=C(Cl)C(=O)OC1OC(C)C (stereo unspecified),50.1*,94.9,95.1,5.6,-0.178,0.5
Cc1cc(C(=O)N/N=C2\CC(=O)CC(C)(C)C2)c(C)n1-c1ccccc1,-5.1,61.5,69.0,-12.9,0.199,-7.6
O=C(NC12CC3CC(CC(C3)C1)C2)N(Cc1ccccc1)Cc1ccncc1,54.7*,·,·,·,0.84,-2.3
Cc1ccc(C2(c3noc(CN(C)CC4CCCCO4)n3)CCCC2)cc1 (stereo unspecified),-6.7,·,·,·,0.425,-1.2
COc1cc(/C=N/NC(=O)c2ccc3nc[nH]c3c2)cc(OC)c1OC,·,·,·,·,·,3.2
N/C(COc1cc(Cl)cc(Cl)c1)=N\O,·,·,·,·,2.18,4.9
CC1C(C)C(O)(c2ccccc2)CCN1C (stereo unspecified),69.3*,92.0,97.2,-16.1,·,2.0
